Screening data: PubChem, National Center for Advancing Translational Sciences (NCATS)
BRCA1 expr act – BRCA1 expression activation | MCF7-BRCA1-FFLuc reporter, luminescence, 48 h; response scale: scaled: vehicle 0%, 10 µM genistein 100% | Potency, µM (top dose mostly 46.1 µM), hits mostly activators | actives 1.1% (n = 380,000); further: nearly all actives have a fitted effect of over 80% in size
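Luminescence from a BRCA1-driven firefly luciferase in MCF7 cells was the read-out, taken 15 min after substrate addition following 48 h compound exposure at 37 °C. Data were normalized to a 10 microM genistein control and DMSO vehicle.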
EPAC2 antagonist – EPAC2 (human) antagonism; EPAC2 GEF exchange of Rap1B-BODIPY-GDP, fluorescence; Q8WZA2; Potency, µM (highest dose often 114 µM), usual class: inhibitors; actives 0.18% (n = 360,000); further: nearly all actives have a fitted effect of over 45% in size
EPAC2 agonist – EPAC2 (human) agonism | EPAC2 activation, biochemical qHTS; response scale: 100% = 6.5 mM cAMP response | actives 0.079% (n = 360,000) | Q8WZA2 | Potency, µM (top dose mostly 154 µM), usual class: activators; further: nearly all actives have a fitted effect of over 50% in size
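In this primary screen, activation is scored as increased exchange of BODIPY-GDP from Rap1B by 100 nM EPAC2, with 50 uM GDP as competitor. Signal is normalized to the 6.5 mM cAMP agonist control.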
EPAC1 agonist – activates human EPAC1 exchange factor; actives 0.073% (n = 360,000); O95398; EPAC1 agonist qHTS, biochemical assay; response scale: 100% = response to 6.5 mM cAMP; Potency, µM (highest dose often 154 µM), most hits filed as activators; further: nearly all actives have a fitted effect of over 60% in size
Target sequence (O95398 whole entry, looked up): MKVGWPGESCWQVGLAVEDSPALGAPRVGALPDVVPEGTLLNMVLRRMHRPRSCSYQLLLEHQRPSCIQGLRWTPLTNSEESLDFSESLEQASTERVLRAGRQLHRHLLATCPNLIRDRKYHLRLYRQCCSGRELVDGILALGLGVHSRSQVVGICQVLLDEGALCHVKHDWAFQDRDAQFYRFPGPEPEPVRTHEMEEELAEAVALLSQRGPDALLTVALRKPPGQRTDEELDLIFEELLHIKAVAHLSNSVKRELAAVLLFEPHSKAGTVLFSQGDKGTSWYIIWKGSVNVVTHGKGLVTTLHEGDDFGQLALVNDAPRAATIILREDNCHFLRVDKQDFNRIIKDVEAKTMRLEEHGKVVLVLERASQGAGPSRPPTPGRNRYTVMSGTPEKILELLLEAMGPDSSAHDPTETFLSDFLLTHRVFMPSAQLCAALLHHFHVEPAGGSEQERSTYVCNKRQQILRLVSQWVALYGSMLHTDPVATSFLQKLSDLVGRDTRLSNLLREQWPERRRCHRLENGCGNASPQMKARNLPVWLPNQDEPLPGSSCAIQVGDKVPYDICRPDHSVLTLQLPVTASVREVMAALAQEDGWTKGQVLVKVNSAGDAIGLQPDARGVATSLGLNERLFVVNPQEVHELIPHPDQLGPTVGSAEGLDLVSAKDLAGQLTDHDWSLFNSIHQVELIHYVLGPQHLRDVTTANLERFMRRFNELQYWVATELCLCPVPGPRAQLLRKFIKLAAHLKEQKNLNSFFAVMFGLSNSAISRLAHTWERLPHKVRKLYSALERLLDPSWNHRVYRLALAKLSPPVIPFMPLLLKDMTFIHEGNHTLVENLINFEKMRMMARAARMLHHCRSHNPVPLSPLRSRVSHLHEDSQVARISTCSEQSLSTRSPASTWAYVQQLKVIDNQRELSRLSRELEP
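Read-out is the fluorescence drop as BODIPY-GDP leaves Rap1B (480 nm excitation, 540 nm emission), recorded every 5 minutes over 30 minutes. Reactions held 100 nM EPAC1, 250 nM Rap1B–BODIPY-GDP and 50 uM GDP, with 6.5 mM cAMP setting full activation.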
EPAC1 antag – EPAC1 (human) antagonism; O95398; EPAC1 GEF assay, Rap1b-BODIPY-GDP exchange fluorescence; actives 0.14% (n = 360,000); AID 720709; Potency, µM (highest dose often 115 µM), actives largely listed as inhibitors; further: nearly all actives have a fitted effect of over 50% in size
USP1-UAF1 inh – blocks the human USP1/UAF1 deubiquitinase complex | actives 0.23% (n = 390,000) | recombinant USP1/UAF1, Ub-Rhodamine cleavage fluorescence | Potency, µM (doses to about 57.1 µM), actives largely listed as inhibitors; further: nearly all actives have a fitted effect of over 60% in size
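Step one: compound is pinned into 1nM USP1/UAF1 in HEPES pH 7.8 buffer with TCEP. Step two: 15 min room-temperature incubation. Step three: Ub-Rho (150nM final) starts cleavage, tracked by fluorescence over six one-minute reads.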
Each line names hits and unclear results; the compound was inactive in the other large screens; ! = a repeat was not active. Rows were chosen to be rich in hits. Some 1.4% of all compounds tested hit in one or more screens of this group. The call rests on the fitted dose curve; in most records, active means well fitted curve in the direction sought with a large enough effect; inconclusive means small, poorly fitted or top-dose-only effect, or another doubt; inactive means no such curve, though single readings can be large; an effect the other way counts as inactive or inconclusive.

CCCNC(=O)C1(C)CCN(Cc2ccc3ccccc3c2Br)C1 (configuration not stated)	EPAC1 antag inconclusive (no result: USP1-UAF1 inh)
C[C@]12CC[C@H](O)C[C@H]1CC[C@@H]1[C@@H]2C[C@@H](O)[C@]2(C)[C@@H](C3=CC(=O)OC3)CC[C@]12O	none
CCC(C)/C=C(C)/C=C/C1=CC2=C(Cl)C(=O)C(C)(OC(C)=O)C(=O)C2=CO1 (configuration not stated)	EPAC1 antag inconclusive, USP1-UAF1 inh inconclusive
COc1ccc(-n2nc(C(=O)NCC(=O)N3CCC4(CC3)OCCO4)c3ccccc3c2=O)cc1OC	BRCA1 expr act 10µM
O=C(C1CCCN(S(=O)(=O)c2ccc(F)cc2)C1)N1CCOCC1 (configuration not stated)	BRCA1 expr act inconclusive
CN1CC=C(/C=C/c2ccc(-c3ccccc3)cc2)CC1	BRCA1 expr act 8.9µM
Nc1ccc2ccccc2c1	none
CCN(CC)c1ccc(N=Cc2c(O)n(CCc3ccc(OC)c(OC)c3)c(=O)[nH]c2=O)cc1	EPAC2 agonist 100µM, USP1-UAF1 inh inconclusive
O=c1oc2ccccc2c(O)c1C(c1ccc([N+](=O)[O-])cc1)c1c(O)c2ccccc2oc1=O	EPAC2 antagonist 50.1µM, EPAC1 antag 50.1µM, USP1-UAF1 inh inconclusive
O=C(Oc1ccc2ccccc2c1Cl)N1CCCC1	BRCA1 expr act 4.5µM
CCN1/C(=C/C=C/C2=[N+](CC)c3ccccc3C2(C)C)C(C)(C)c2ccccc21	EPAC2 agonist 17.8µM, EPAC1 agonist 56.2µM, USP1-UAF1 inh 25.1µM
CC(C)c1ccc(Cc2cn3cc(-c4cc5ccccc5oc4=O)nc3s2)cc1	USP1-UAF1 inh inconclusive (no result: EPAC2 antagonist, EPAC2 agonist, EPAC1 agonist, EPAC1 antag)
COc1cc(/C=C2\C(=O)NC(=O)N(c3ccccc3)C2=O)c([N+](=O)[O-])cc1OC	none
Nc1ccc(C2(c3ccc(N)cc3)c3ccccc3-c3ccccc32)cc1	none
COc1cc(Cl)c(C)cc1NC(=O)CCCn1c(=O)oc2ccccc21	EPAC1 antag inconclusive
Nc1ccc2c3c(cccc13)-c1ccccc1-2	EPAC2 agonist inconclusive, EPAC1 agonist inconclusive, USP1-UAF1 inh 5.6µM
CCn1c(O)c(/C=N/NC(=O)c2ccncc2)c(=O)n(CC)c1=S	EPAC2 agonist inconclusive, EPAC1 agonist 56µM, USP1-UAF1 inh inconclusive
Oc1c(Br)c(Br)c(Br)c(Br)c1Br	EPAC2 antagonist 20µM, EPAC1 antag 71µM, USP1-UAF1 inh inconclusive
CCN(C[C@H]1N[C@@](CC)(C(=O)OC)[C@H]2C(=O)N(Cc3ccccc3)C(=O)[C@@H]12)S(=O)(=O)c1ccc(C)cc1	USP1-UAF1 inh inconclusive
CC(C)c1ccc(NC(=O)Nc2nc(C(N)CCc3ccccc3)cs2)cc1 (configuration not stated)	none (no result: USP1-UAF1 inh)
Oc1ccc(Cl)cc1Sc1cc(Cl)ccc1O	EPAC2 antagonist 35µM, EPAC1 antag inconclusive
COC(=O)c1cn(C(=O)c2cccc3ccccc23)c2ccccc12	EPAC2 antagonist 8.9µM
C=C1C(=O)O[C@@H]2C[C@@H](C)[C@@H]3C=CC(=O)[C@@]3(C)[C@@H](OC(=O)CC(=O)O[C@H]3[C@@H]4C(=C)C(=O)O[C@@H]4C[C@@H](C)[C@@H]4C=CC(=O)[C@]43C)[C@H]12	EPAC2 antagonist inconclusive, EPAC1 antag 40µM, USP1-UAF1 inh inconclusive
CC(=O)C1=C(O)C2(C)c3c(O)c(C)c(O)c(C(C)=O)c3OC2CC1=O (configuration not stated)	EPAC2 antagonist 14µM
Cc1cc(/C=C2\C(=O)NC(=O)N(c3ccc(Cl)cc3)C2=O)c(C)n1-c1sc2c(c1C#N)CCCC2	EPAC1 antag 50.1µM, USP1-UAF1 inh inconclusive
C[C@H]1COC(=O)[C@H](Cc2ccc(F)cc2)CC/C=C/C[C@@H](CC(=O)N(CCO)Cc2ccccc2)C(=O)N1	USP1-UAF1 inh inconclusive
Clc1cccc(Cl)c1Cn1nnc(N2CCCC2)n1	BRCA1 expr act 11µM
COc1ccc(C(C)=O)cc1CC(C(=O)c1ccc(Br)cc1)N(C)C (configuration not stated)	none
O=C(Oc1ccc(Cl)c2ccccc12)N1CCCCC1	BRCA1 expr act inconclusive
O=S(=O)(c1ccc(Cl)cc1)N1CCC(n2cnc3cc(C(F)(F)F)ccc32)CC1	EPAC1 antag inconclusive
Fc1ccccc1CSc1ncnc2c1ncn2C1CCCO1 (configuration not stated)	BRCA1 expr act 3.55µM
ClCCN(CCCl)c1ccc(C=Nc2ccncc2)cc1	none (no result: EPAC2 antagonist, EPAC2 agonist, EPAC1 agonist, EPAC1 antag, USP1-UAF1 inh)
CC1Oc2cc3c(-c4c(O)cc(O)c5c(O)c6c(cc45)OC(C)C(C)C6=O)c(O)cc(O)c3c(O)c2C(=O)C1C (configuration not stated)	EPAC1 antag inconclusive, USP1-UAF1 inh 13µM
CN1/C(=C\C=C2C(=O)NC(=O)NC2=O)C(C)(C)c2ccccc21	EPAC1 agonist inconclusive, USP1-UAF1 inh inconclusive
Nc1c(C(=O)NCC2CCCO2)c2nc3ccccc3nc2n1Cc1ccco1 (configuration not stated)	none
COc1ccc(CCn2c(O)c(C=Nc3ccc(F)cc3)c(=O)[nH]c2=O)cc1OC	none
CC(=O)Nc1ccc(OC(=O)N2CCN(/[N+]([O-])=N/Oc3ccc([N+](=O)[O-])cc3[N+](=O)[O-])CC2)cc1	none (no result: EPAC2 antagonist, EPAC2 agonist, EPAC1 agonist, EPAC1 antag, USP1-UAF1 inh)
O=C1NC(=S)N(c2ccc(F)cc2)C(=O)/C1=C\c1ccoc1	EPAC1 antag inconclusive, USP1-UAF1 inh 28µM
COc1ccc(OC)c(N2C(=O)NC(=O)/C(=C/c3ccc([N+](=O)[O-])s3)C2=O)c1	EPAC1 antag inconclusive, USP1-UAF1 inh 15.8µM
O=C(c1cc(-c2ccc(Cl)cc2)n(-c2ccc(Cl)cc2Cl)n1)N1CCOCC1	EPAC2 agonist 10µM
COc1ccc(N=Cc2c(O)n(-c3ccc(C)cc3)c(=O)[nH]c2=O)cc1	none
O=c1oc(Cl)c(Cl)c2ccccc12	EPAC1 antag inconclusive
CC(C)CCOP(=O)(c1ccc(N(C)C)cc1)C(O)c1ccc(Cl)cc1Cl (configuration not stated)	EPAC2 antagonist 35.5µM
Nc1c(C(=O)NC2CCCC2)c2nc3ccccc3nc2n1CC1CCCO1 (configuration not stated)	USP1-UAF1 inh 28µM
CN1CCN(c2c(N)c(=O)oc3ccccc23)CC1	none
